High-throughput results deposited in PubChem by National Center for Advancing Translational Sciences (NCATS).
Compounds with a hit are over-represented: about 18% of the library has one in this group of screens.
TDP1 cell noCPT – qHTS for Inhibitors of human tyrosyl-DNA phosphodiesterase 1 (TDP1): qHTS in cells in absence of CPT | DT40 Tdp1-/- hTDP1 cells, no CPT, ATP luminescence, 48 h | Potency, µM (titrated, usually from 46.2 µM), without a hit: at the top dose activity change, negative = growth inhibition, most hits filed as inhibitors | 420,000 compounds, 15% hits | AID 686978, 2013; also: potency is read from the fitted curve at half-maximal effect; nearly all actives have a fitted effect of over 55% in size
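Chicken DT40 Tdp1-/- cells stably complemented with human TDP1 were seeded at 400 cells/well with DMSO in place of 20 nM camptothecin. After compound pinning, cells grew at least 48 hr at 37 °C; viability read by CellTiter-Glo luminescence.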
DT40 TDP1 CPT – growth inhibition of DT40 Tdp1-/-;hTDP1 cells with camptothecin (screen for TDP1 inhibitors); chicken DT40 Tdp1-/-;hTDP1 cells + 20 nM CPT, ATP luminescence, 48 h; Potency, µM (titrated, usually from 46.2 µM), for inactives: at the highest dose activity change, negative = growth inhibition, actives largely listed as inhibitors; 420,000 compounds, 12% hits; also: potency is read from the fitted curve at half-maximal effect; nearly all actives have a fitted effect of over 55% in size
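Chicken DT40 Tdp1-/- cells complemented with human TDP1, 400 cells/well, exposed to compounds plus 20 nM camptothecin for at least 48 h at 37 C; viability read as ATP content by CellTiter-Glo luminescence.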
VP16 counter – inhibits Gal4-VP16 luciferase reporter, ROR gamma counter-screen. 310,000 compounds, 3.5% hits. Potency, µM (highest dose often 53.6 µM), without a hit: top-dose activity, negative = inhibition, hits mostly inhibitors. Drosophila S2 Gal4-VP16 UAS-luciferase, luminescence, 20 h;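 also: Gal4-VP16 expression switched on by copper sulfate through the metallothionein promoter; potency is read from the fitted curve at half-maximal effect; nearly all actives have a fitted effect of over 50% in size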
LDHA inh – LDHA (human) enzyme inhibition; AID 1347041; activity change, % (values are at about 110 or 230 µM); 480,000 compounds, 0.15% hits; purified LDHA, NADH/diaphorase-resazurin fluorescence; active compounds read low; P00338; in the data active = activity change below about -30%; inconclusive = mostly about -25% to -30%;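 also: plate controls were DMSO wells for no effect and wells without enzyme for full effect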
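Resorufin fluorescence (ex540/em590), read at 0 and 20 min after diaphorase/resazurin addition, reports the NADH left after a 5 min room-temperature reaction of 2 nM human LDH5 with 0.06 mM NADH and 0.2 mM pyruvate.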
IL-1B inflam inh – blocks inflammasome-driven IL-1 beta release. THP-1 LPS/ATP IL-1B secretion, AlphaLISA, 16 h; active compounds read low. activity change, % at 57.5 µM. 360,000 compounds, 4.7% hits; in the data active = activity change below about -50%; inconclusive = mostly about -30% to -49%
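Secreted IL-1B measured by AlphaLISA bead assay after 16 h compound exposure of THP-1 cells; compounds (final up to 57.5 uM) added 1 h before LPS (250 ng/mL) and ATP (1.25 mM) stimulation; lower signal means less secretion.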
RORgamma inh – inhibitors of mouse ROR gamma transcriptional activity; P51450; Drosophila S2 Gal4-RORgamma UAS-luciferase reporter, 20 h; Potency, µM (highest dose often 53.6 µM), for inactives: at the top dose activity change, negative = inhibition, most hits filed as inhibitors; 310,000 compounds, 5.4% hits; AID 2551; also: potency is read from the fitted curve at half-maximal effect; nearly all actives have a fitted effect of over 60% in size
Target sequence (P51450 whole entry, looked up, the tested form may be a part): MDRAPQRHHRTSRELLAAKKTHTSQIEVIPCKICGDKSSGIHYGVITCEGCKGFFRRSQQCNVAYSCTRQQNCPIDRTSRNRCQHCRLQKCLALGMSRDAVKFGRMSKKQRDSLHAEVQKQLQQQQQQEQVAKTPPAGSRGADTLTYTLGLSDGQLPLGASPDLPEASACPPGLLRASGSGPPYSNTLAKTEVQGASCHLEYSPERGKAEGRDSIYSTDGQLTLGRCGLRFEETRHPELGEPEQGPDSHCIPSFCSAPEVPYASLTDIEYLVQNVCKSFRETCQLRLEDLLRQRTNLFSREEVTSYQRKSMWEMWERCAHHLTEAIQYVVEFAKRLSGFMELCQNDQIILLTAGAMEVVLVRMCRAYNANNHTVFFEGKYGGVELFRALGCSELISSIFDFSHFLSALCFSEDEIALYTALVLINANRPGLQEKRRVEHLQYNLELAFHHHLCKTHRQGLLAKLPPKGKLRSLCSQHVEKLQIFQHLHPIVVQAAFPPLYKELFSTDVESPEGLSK
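Drosophila S2 cells stably expressing Gal4-DBD/mouse RORγ fusion under metallothionein promoter plus UAS-luciferase; compound 1 h, then 700 uM CuSO4 induction for 20 h at ambient temperature; inhibition read as reduced luminescence.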
Numbers without * were called inactive; ? = inconclusive; . = not tested or not shown. Unless noted, calls follow the shape of the dose curve; as a rule, active = well fitted curve in the direction sought with a large enough effect; inconclusive = small, poorly fitted or top-dose-only effect, or another doubt; inactive = no such curve, though single readings can be large; an effect the other way counts as inactive or inconclusive. Unless noted, % is scaled to controls: 0 for no effect and ±100 for the full control effect.

SMILES	TDP1 cell noCPT	DT40 TDP1 CPT	VP16 counter	LDHA inh	IL-1B inflam inh	RORgamma inh
Cc1ccccc1OCCc1c(C)[nH]c(=S)[nH]c1=O	0.82µM*	1.46µM*	-17.1%	-7.5	57.0	?
COc1cccc(-c2nn(-c3ccc(C)cc3)cc2C(=O)NCC2CCCO2)c1 (configuration not stated)	?	?	.	2.5	-16.3	.
CCCCNC(=O)c1cccc(C(=O)OC)c1	.	.	.	-0.2	.	.
CC1(C)Cc2c(cnn2-c2ccc(F)cc2)C(NC(=O)CN2CCCCC2=O)C1 (configuration not stated)	7.7%	-15.3%	15.8µM*	-0.4	-6.7	3.55µM*
Cc1cccnc1Sc1c([N+](=O)[O-])ncn1C	1.6%	-10.2%	14.0%	-3.6	-11.3	-9.3%
COCCCNC(=O)c1c(NC(=O)Cc2coc3c(C)c(C)ccc23)sc2c1CCCC2	16.4µM*	16.4µM*	.	0.6	.	.
Cc1ccc(N=C2NC(=O)/C(=C/c3cn(C)c4ccccc34)S2)cc1C	18.4µM*	18.4µM*	?	-1.4	-24.7	12.6µM*
COc1ccc(/C=N\NC(=O)c2ccccc2F)cc1COc1ccc(F)cc1	?	?	-7.9%	-8.5	35.1	-28.4%
COc1ccc(CN2CCC(CO)(Cc3ccccc3C(F)(F)F)CC2)c(F)c1	18.4µM*	16.4µM*	0.0%	1.3	?	-13.9%
O=C(Nc1ccn(CCCNCC(c2ccccc2)c2ccccc2)c(=O)n1)OCc1ccccc1	23.1µM*	?	.	-3.9	?	.
O=c1[nH]c(-c2ccccn2)nc2sc(-c3ccccc3)cc12	2.06µM*	2.31µM*	1.41µM*	-7.8	-101.5*	0.316µM*
COc1ccc(C)cc1N(C(=O)c1snc(C(N)=O)c1N)C(C(=O)NC1CCCCC1)c1ccc(C)o1 (configuration not stated)	18.4µM*	18.4µM*	25.4%	-2.1	-54.7*	18.4%
O=C(COC(=O)CCCN1C(=O)c2cccc3cccc(c23)C1=O)Nc1ccc(Cl)cc1	1.8%	12.8%	9.7%	-11.6	3.4	-3.4%
FC(F)(F)c1ccc(SCc2csc(-c3ncccn3)n2)nc1	.	.	.	11.3	.	.
CCOc1ccc(-c2c(C(=O)N/N=C/c3sccc3C)nnn2-c2nonc2N)cc1	-3.4%	-6.1%	8.91µM*	-3.7	-12.4	3.16µM*
Cc1cccc(C(=O)N(Cc2nc(-c3ccc(Cl)cc3)no2)C(C)C)c1	?	?	.	6.0	.	.
CCn1ccc2c(OCC(=O)Nc3ccccc3C)cccc2c1=O	11.6µM*	14.6µM*	.	0.7	.	.
C#CCNC(=O)C[C@@H]1C[C@@]2(C(=O)OC)CC(C)(C)CC=C2N(CCc2ccc(OC)c(OC)c2)C1=O	-24.5%	?	.	-10.1	-2.8	.
COc1ccc(C)cc1NC(=S)NC12CN3CN(CN(C3)C1)C2	.	.	-3.3%	.	.	-3.8%
Cc1ccc(NC(=O)c2cc(=O)c3ccccc3o2)cc1S(=O)(=O)N1CCCCC1	20.6µM*	?	-11.0%	-0.4	?	43.6%
COc1ccc(/C=C2\C(=O)ON=C2c2ccccc2)cc1OC	?	25.9µM*	11.2µM*	-50.1*	-98.5*	12.6µM*
OB(O)c1csc2ccccc12	11.2µM*	-4.2%	-7.5%	-5.3	.	5.8%
Cc1ccccc1CS(=O)Cc1c(F)cccc1Cl (configuration not stated)	.	.	.	2.9	.	.
O=C(Nc1cccc(C(=O)O)c1O)c1ccco1	.	.	.	13.6	.	.
CCCCCCN1CCN(C2CN(CCc3ccccc3)S(=O)(=O)C2)CC1 (configuration not stated)	16.4µM*	?	.	-5.6	-3.3	.
SMILES	TDP1 cell noCPT	DT40 TDP1 CPT	VP16 counter	LDHA inh	IL-1B inflam inh	RORgamma inh
COc1ccc(/C(C)=N/OC(=O)c2ccc(OC(C)C)cc2)cc1OC	.	.	.	12.0	.	.
O=C(CCNC(=O)c1ccc(Cl)cc1)Nc1cccc(S(=O)(=O)N2CCCCC2)c1	23.1µM*	18.4µM*	.	3.9	-13.2	.
COc1ccccc1NC(=O)C(=O)NCC(c1cccnc1)N1CCc2ccccc2C1 (configuration not stated)	?	?	.	-2.6	.	.
COc1ccc(C(=O)N(Cc2cc3cccc(C)c3[nH]c2=O)c2ccccc2)cc1	.	.	.	-4.0	.	.
c1ccc2c(c1)ncn2CCC1CCCCC1	20.6µM*	25.9µM*	-90.8%	-1.7	-1.2	7.94µM*
COc1ccc(C2/C=C\CN(S(=O)(=O)c3ccc(C)cc3)CC(=O)N2Cc2ccc(F)cc2)cc1 (configuration not stated)	18.4µM*	?	3.0%	-0.7	8.3	4.1%
Cc1noc2nc(-c3ccccc3F)cc(C(=O)NCc3ccccc3)c12	.	.	.	2.2	.	.
Cc1ccccc1C(=O)Nc1ccc(C(=O)NNC(=S)Nc2ccccc2)cc1	.	.	.	-1.4	.	.
CN(C)Cc1ccccc1CNC(=O)CCc1nc2ccccc2s1	.	.	.	2.7	.	.
CCOC(=O)/C(N=Nc1sc(C(=O)OC)c(C)c1C(=O)OCC)=C(\O)CCl	14.6µM*	?	-4.3%	-1.9	11.7	?
CCCCOC(=O)c1ccc(NC(=O)c2ccc3c(c2)CCN3S(=O)(=O)c2ccccc2)cc1	7.31µM*	5.8µM*	.	-0.5	.	.
Cc1cc(Br)ccc1NC(=S)N1CCOCC1	3.9%	2.2%	1.2%	-15.2	-26.4	12.6µM*
C=CCc1ccc(OCCCCN2CCC(C)CC2)c(OC)c1	16.4µM*	?	?	-11.0	-7.5	-0.4%
Cc1cccc(S(=O)(=O)N2CCCc3ccccc32)c1	?	25.9µM*	2.6%	1.6	34.0	4.0%
CCOC(=O)N1CCN(Cc2ccc3c(c2)CN(C(=O)c2ccc(C#CC(C)(C)O)o2)CCO3)CC1	9.2µM*	?	.	.	.	.
N#C/C(=C/c1ccc(-c2ccc(F)cc2)o1)c1nc2ccccc2[nH]1	.	.	.	5.6	.	.
CCOC(=O)C1CCN(CC(=O)Nc2c(C(=O)OC)[nH]c3ccc(Cl)cc23)CC1	10.3µM*	23.1µM*	10µM*	-5.5	6.9	?
COc1cccc(OCc2ccc(C(=O)O)o2)c1	.	.	.	5.2	.	.
